Values without a mark were called inactive.
Columns and labels:
Details in all cases: 60 µM; 5 days; temperature: 20 °C
Meloidogyne hapla J2 = experiment: proportion of mobile M. hapla J2 relative to DMSO control (fraction of DMSO control); higher = more viable, less nematicidal, active = 0.7 or less
In short: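 Two biological replicates were run and averaged, each on 96-well plates in which about 25 M. hapla J2 sat in distilled water per well. Compound was pinned in to give 60 µM final and 0.6% v/v DMSO, and the sealed plates were shaken at 200 rpm and 20 °C for 5 days before 2 µL 1 M NaOH was added. Mobility was scored microscopically and divided by the mean from the plate's DMSO-only wells, of which there were eight.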

[1] = test system: Caenorhabditis elegans dauer (daf-2(e1370)); experiment: proportion of mobile C. elegans dauer larvae relative to DMSO control (fraction of DMSO control); higher = more viable, less nematicidal, active = 0.63 or less; extreme values may be limits of the assay
In short: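 Compound was added by pinning to 60 µM final, giving 0.6% v/v DMSO, in 96-well plates containing about 20 C. elegans dauers per well in liquid NGM. These dauers came from synchronized larvae held on MYOB plates with E. coli OP50 for 48 h at 25 °C. Plates were sealed and shaken at 200 rpm at 20 °C for 5 days. Under a dissection microscope, the proportion of mobile worms was scored relative to DMSO wells, and two biological replicates were averaged.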

Ditylenchus dipsaci = experiment: proportion of mobile D. dipsaci (mixed stage) relative to DMSO control (fraction of DMSO control); higher = more viable, less nematicidal, active = 0.86 or less; extreme values may be limits of the assay
In short: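 The worms, D. dipsaci raised on pea plants in Gamborg B-5 agar, were recovered through a filter funnel into water. Each well of a 96-well plate then held about 20 of them in distilled water plus pinned compound at 60 µM final (0.6% v/v DMSO), and the sealed plates were shaken at 200 rpm at 20 °C for 5 days. Following addition of 2 µL 1 M NaOH, mobile worms were counted by microscopy, and mobility was expressed against DMSO controls as the average of two biological replicates.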

Q: Which “proportion of mobile M. hapla J2” value (Meloidogyne hapla J2) does the source give for `COc1ccc(-c2noc(COc3ccc4c(c3)CCCC4)n2)cc1` here?
A: 0.959

Q: What about the “proportion of mobile C. elegans dauer larvae” value [1] of the same compound?
A: 1

Q: And the “proportion of mobile D. dipsaci” value (Ditylenchus dipsaci)?
A: 1

Q: With `Clc1ccc(-c2noc(-c3ccccc3Br)n2)cc1` as the compound, how does the “proportion of mobile M. hapla J2” value (Meloidogyne hapla J2) read?
A: 0.995

Q: And the “proportion of mobile C. elegans dauer larvae” value [1]?
A: 1

Q: And the “proportion of mobile D. dipsaci” value (Ditylenchus dipsaci)?
A: 1

Q: With `Cc1ccc(-c2nnc(SCC(=O)Nc3cc(C)c(C)cc3Br)o2)cc1` as the compound, how does the “proportion of mobile M. hapla J2” value (Meloidogyne hapla J2) read?
A: 0.792

Q: And the “proportion of mobile C. elegans dauer larvae” value [1]?
A: 1

Q: What about the “proportion of mobile D. dipsaci” value (Ditylenchus dipsaci) of the same compound?
A: 1

Q: With `CCOC(=O)c1c(NC(=O)CSc2nnc(-c3ccc(Cl)cc3)o2)sc(C(C)=O)c1C` as the compound, how does the “proportion of mobile M. hapla J2” value (Meloidogyne hapla J2) read?
A: 0.809

Q: What about the “proportion of mobile C. elegans dauer larvae” value [1] of the same compound?
A: 1

Q: What about the “proportion of mobile D. dipsaci” value (Ditylenchus dipsaci) of the same compound?
A: 1

Q: What does the source list for `CCOc1ccccc1-c1nc(-c2ccc(NC(=O)Cc3ccccc3OC)cc2)no1`?
A: proportion of mobile M. hapla J2 (Meloidogyne hapla J2): 1.04; proportion of mobile C. elegans dauer larvae [1]: 1; proportion of mobile D. dipsaci (Ditylenchus dipsaci): 1

Q: `Cc1ccc(-c2noc(-c3cccc(Br)c3)n2)cc1` was tested. Which “proportion of mobile M. hapla J2” value (Meloidogyne hapla J2) did it give?
A: 1.04

Q: What about the “proportion of mobile C. elegans dauer larvae” value [1] of the same compound?
A: 1

Q: What about the “proportion of mobile D. dipsaci” value (Ditylenchus dipsaci) of the same compound?
A: 1

Q: With `CN(C)C(=O)c1ccccc1-c1nc(-c2ccccc2Cl)no1` as the compound, how does the “proportion of mobile M. hapla J2” value (Meloidogyne hapla J2) read?
A: 0.882

Q: And the “proportion of mobile C. elegans dauer larvae” value [1]?
A: 1

Q: And the “proportion of mobile D. dipsaci” value (Ditylenchus dipsaci)?
A: 1

Q: How did the “proportion of mobile M. hapla J2” value (Meloidogyne hapla J2) turn out when `Cc1ccccc1-c1nc(-c2ccc(Cl)cc2)no1` was run?
A: 0.841

Q: What about the “proportion of mobile C. elegans dauer larvae” value [1] of the same compound?
A: 1

Q: What about the “proportion of mobile D. dipsaci” value (Ditylenchus dipsaci) of the same compound?
A: 1

Q: `CCCSc1nnc(-c2ccc(Cl)cc2Cl)o1` was tested. Which “proportion of mobile M. hapla J2” value (Meloidogyne hapla J2) did it give?
A: 0.991

Q: And the “proportion of mobile C. elegans dauer larvae” value [1]?
A: 0.143 (active)

Q: And the “proportion of mobile D. dipsaci” value (Ditylenchus dipsaci)?
A: 1

Q: With `COc1ccc(Cl)cc1-c1noc(COc2ccccc2)n1` as the compound, how does the “proportion of mobile M. hapla J2” value (Meloidogyne hapla J2) read?
A: 0.953

Q: What about the “proportion of mobile C. elegans dauer larvae” value [1] of the same compound?
A: 1

Q: What about the “proportion of mobile D. dipsaci” value (Ditylenchus dipsaci) of the same compound?
A: 1

Q: `CNC(=O)c1ccccc1-c1nc(-c2ccc(F)cc2)no1` was tested. Which “proportion of mobile M. hapla J2” value (Meloidogyne hapla J2) did it give?
A: 0.987

Q: And the “proportion of mobile C. elegans dauer larvae” value [1]?
A: 1

Q: What about the “proportion of mobile D. dipsaci” value (Ditylenchus dipsaci) of the same compound?
A: 1

Q: `CCn1c(SCc2nc(-c3cccs3)no2)nnc1-c1ccco1` was tested. Which “proportion of mobile M. hapla J2” value (Meloidogyne hapla J2) did it give?
A: 0.813

Q: What about the “proportion of mobile C. elegans dauer larvae” value [1] of the same compound?
A: 1

Q: And the “proportion of mobile D. dipsaci” value (Ditylenchus dipsaci)?
A: 1

Reference: the supplement of paper PMC11219838
